LASV entry inh – Lassa virus entry inhibition; Lassa virus pseudotype entry inhibition, cell reporter; Potency, µM (top dose mostly 37.9 µM), for the others: at the highest dose activity change, negative = inhibition, hits mostly inhibitors; hit rate 1.2% among 300,000; calls by dose curve; tested in HEK293 cells; note: potency is the fitted concentration of half-maximal effect; % is set by controls: 0 for no effect and ±100 for the full control effect; nearly all actives have a fitted effect of over 50% in size
MARV entry inh – Marburg virus entry inhibition | Marburg virus pseudotyped entry inhibition, cell reporter | Potency, µM (series often up to 37.8 µM), inactives show at the highest dose activity change, negative = inhibition, usual class: inhibitors | hit rate 1.8% among 300,000; calls by dose curve; tested in HEK293 cells; note: potency is the fitted concentration of half-maximal effect; % is set by controls: 0 for no effect and ±100 for the full control effect
CHX counter – counter-screen hit for Shiga toxin inhibitors, cycloheximide | cell reporter, cycloheximide protein synthesis inhibition counterscreen | max response, % | hit rate 12% among 300,000 | AID 2314; in the data active = max response mostly above about 13%, no sharp cut-off; inactive = mostly below about 14%; note: read at 38.3 µM for the half of the compounds with a filed dose; 0% is about no effect
Shiga inhibitor – inhibitors of Shiga toxin in Vero cells; Vero cells, Shiga toxin protein synthesis inhibition reporter; inhibition, % at 38.7 µM; hit rate 9.2% among 290,000; in the data active = inhibition mostly above about 28%, no sharp cut-off; inactive = mostly below about 43%; note: 0% is about no effect
The depositor's hits bear a star; [ ] = dose if it differs, or a comment. Shown are actives, neighbours in structure and some others; about 12% of the full set was active somewhere.

Screening CN(C)C(Cc1ccc(C#N)cc1)C(=O)c1ccccc1 (stereo not drawn) returned LASV entry inh inconclusive, MARV entry inh 4%, CHX counter 29* and Shiga inhibitor 32.
For C/C(=N\N=C\c1ccc(N(C)C)cc1)c1cccc([N+](=O)[O-])c1 the results were LASV entry inh 2%, MARV entry inh inconclusive, CHX counter 37* and Shiga inhibitor 50*.
For CC1CCc2c(sc(/N=C/c3cccnc3)c2C(N)=O)C1 (stereo not drawn) the results were LASV entry inh 13%, MARV entry inh 0%, CHX counter 16* and Shiga inhibitor 54.
CCOc1ccc(S(=O)(=O)N/N=C2/CCCC(=O)C2)cc1 was read as LASV entry inh 12%, MARV entry inh inconclusive, CHX counter -3 and Shiga inhibitor -3.
Screening O=C(Cc1csc(-c2ccccc2)n1)NCc1cccs1 returned LASV entry inh 5%, MARV entry inh 4%[46.1 µM], CHX counter 24* and Shiga inhibitor 37*.
Screening CCNS(=O)(=O)c1ccc2nc(NC(=O)c3cccnc3)sc2c1 returned LASV entry inh 18%, MARV entry inh 1%, CHX counter 33* and Shiga inhibitor 84*.
Screening CCC(=NCc1ccco1)c1c(O)n(-c2ccc(C)cc2)c(=O)[nH]c1=O returned LASV entry inh 0.58µM*, MARV entry inh inconclusive, CHX counter 2 and Shiga inhibitor 17.
For Nc1c(C(=O)Nc2ccccc2)sc2ncc([N+](=O)[O-])cc12 the results were LASV entry inh 3%, MARV entry inh inconclusive, CHX counter 12 and Shiga inhibitor 7.
CC(=O)Nc1ccc(NC(=O)/C=C/c2cccc(C(F)(F)F)c2)cc1 was read as LASV entry inh -3%, MARV entry inh inconclusive, CHX counter 7 and Shiga inhibitor 10.
`Cc1[nH]c2ccc(C(=O)N3CCCC3)cc2c1C` gave CHX counter 30* and Shiga inhibitor 23.
Screening O=C(C[n+]1ccc(C(=O)NCCCO)cc1)c1cccc(Br)c1 returned LASV entry inh -10%, MARV entry inh -1%, CHX counter -1 and Shiga inhibitor 30.
`CC(C)CCNC(=O)COc1ccc2c(c1)C(=O)CC(C)(C)O2` gave LASV entry inh 0%, MARV entry inh inconclusive, CHX counter 17* and Shiga inhibitor 87*.
`CCOC(=O)C1(CC2CC2)CCN(Cc2cn(C)c3ccccc23)CC1` gave LASV entry inh inconclusive, MARV entry inh inconclusive, CHX counter -4 and Shiga inhibitor 18.
COc1ccc(-c2csc(Nc3cccnc3)n2)cc1 was read as LASV entry inh -17%, MARV entry inh -30%, CHX counter 52* and Shiga inhibitor 99*.
Screening CC1CCCCC1NC(=O)c1ccco1 (stereo not drawn) returned LASV entry inh 20% and MARV entry inh 0%.
For CCC(C)NC(=O)c1sc2nc(C)c(C(=O)Nc3ccc(C)cc3C)c(-c3ccc(NC(C)=O)cc3)c2c1N (stereo not drawn) the results were LASV entry inh -11%[46.1 µM] and MARV entry inh -14%[46.1 µM].
`CN(C)c1ccc(C(=O)OCC(=O)c2cccs2)cc1` gave LASV entry inh inconclusive, MARV entry inh inconclusive, CHX counter 45* and Shiga inhibitor 71*.
`CC(=O)Oc1ccc(C(=O)NCc2ccco2)cc1` gave LASV entry inh 16%[46.1 µM], MARV entry inh -17%[46.1 µM], CHX counter 1 and Shiga inhibitor -8.
CC(=O)Nc1c(C(=O)Nc2cccc(C)c2)nnn1-c1ccc(C)cc1 was read as LASV entry inh inconclusive and MARV entry inh 16%[46.1 µM].
`CCC(=O)N/N=C/c1ccc(-c2ccc(Cl)cc2)o1` gave LASV entry inh 11%, MARV entry inh 11%[46.1 µM], CHX counter 34* and Shiga inhibitor 67*.
For COc1ccc(/C=c2\s/c(=C\C(=O)C(C)(C)C)[nH]c2=O)cc1O the results were MARV entry inh 1%, CHX counter 15* and Shiga inhibitor 7.
For Cc1ccccc1NC(=O)COc1ccc2c(c1)OC(C)(C)CC2=O the results were CHX counter 38* and Shiga inhibitor 34*.
COc1ccc2c(c1)[C@@]1(OCCC=C[C@@H]1C)C(=O)N2CC1CC1 was read as MARV entry inh -7%[14.2 µM].
Screening COc1ccc(C(=O)COc2ccc(C)cc2NC(C)=O)cc1 returned LASV entry inh inconclusive, MARV entry inh inconclusive, CHX counter 49* and Shiga inhibitor 96*.
For O=C(Nc1ccc(N2CCN(c3ccc(C(F)(F)F)cn3)CC2)nc1)c1cccs1 the results were LASV entry inh -22%, MARV entry inh -9%[46.1 µM], CHX counter 4 and Shiga inhibitor 5.
CCOC(=O)CSC1=Nc2ccccc2C2=NC(CCC(=O)NCc3ccc(OC)cc3)C(=O)N12 (stereo not drawn) was read as LASV entry inh 15%[46.1 µM].
O=C1c2ccccc2C(=O)C1c1ccccn1 was read as CHX counter 30* and Shiga inhibitor 34.
O=C(Nc1ccc(Cc2ccncc2)cc1)c1cccs1 was read as LASV entry inh -18%[46.1 µM], MARV entry inh inconclusive, CHX counter 33* and Shiga inhibitor 69*.
O=C(COC(=O)c1cccc(Cl)c1Cl)NCCN1C(=O)CSC1=O was read as LASV entry inh 3%, MARV entry inh 18%, CHX counter 5 and Shiga inhibitor -4.
Screening CCCSc1ncc(Cl)c(C(=O)Nc2scc(-c3ccc(C)cc3)c2C(=O)OCC)n1 returned LASV entry inh -15%[46.1 µM] and MARV entry inh 0%[46.1 µM].
CCc1cccc(NC(=O)Cc2ccc(OC)c(OC)c2)c1 was read as LASV entry inh inconclusive, MARV entry inh inconclusive, CHX counter -2 and Shiga inhibitor -4.
O=C(Nc1ccc(CN2CCCCC2)cc1)c1sc2ccccc2c1Cl was read as LASV entry inh -13%, MARV entry inh inconclusive, CHX counter 23* and Shiga inhibitor 37.
`COc1cc2c(cc1OC)CSC1C(=O)N(C)C(SC2)C(=O)N1C` gave MARV entry inh -4%[14.2 µM].
Screening Cc1ccc(C)n1-c1ccc(-c2ccn[nH]2)cc1 returned LASV entry inh -19%, MARV entry inh -11%[46.1 µM], CHX counter 36* and Shiga inhibitor 71*.
`Cc1cc2cc(C=C(C#N)C#N)c(Cl)nc2cc1C` gave LASV entry inh -6%, MARV entry inh inconclusive, CHX counter 25* and Shiga inhibitor active.
For Cc1cccc2sc(NC(=O)C3CC3)nc12 the results were LASV entry inh 11%, MARV entry inh inconclusive, CHX counter 23* and Shiga inhibitor 40*.
Screening Cc1ccc(C)c(Cn2c(=O)n(CCCC(=O)NCCc3ccc(Cl)cc3)c(=O)c3ccccc32)c1 returned LASV entry inh -13%[46.1 µM] and MARV entry inh -13%[46.1 µM].
Screening Cn1c(CNc2ccc(F)cc2)nc2ccccc21 returned LASV entry inh 21%[46.1 µM], MARV entry inh 5%[46.1 µM], CHX counter 34* and Shiga inhibitor 71*.

Screens as filed in PubChem BioAssay.
